# Most compounds without a hit are left out; they make up all but 2.6% or so of the library.
# PABP1 MLLE inh – blocks PAM2 peptide binding to the PABP1 MLLE domain. P11940. GST-MLLE / FITC-PAM2 fluorescence polarization. inhibition, % at 20 µM. 0.36% of 360,000 active. AID 588489; in the data active = inhibition above about 35%, passing the limit was not always enough;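 note: plate controls were DMSO wells with GST-MLLE for no effect and wells lacking GST-MLLE protein for full effect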
# eIF4H FP inh – inhibitors of RNA binding by human eIF4H. Q15056. eIF4H fluorescence polarization binding assay. inhibition, % at 35 µM. 0.94% of 290,000 active. AID 2012;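 note: calls also rest on retests at 20 µM and on dose response follow-up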
# PABP FP inh – blocks human PABP binding to poly(A) RNA; fluorescence polarization; calls only at 35 µM; 1% of 290,000 active;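 note: calls also rest on retests at 20 µM and on dose response follow-up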
# PHOSPHO1 inh – blocks human PHOSPHO1 phosphatase activity | Q8TCT1 | AID 1565 | 1.1% of 290,000 active | recombinant PHOSPHO1, absorbance phosphatase assay | inhibition, % at 13.3 µM; in the data active = inhibition above about 60%
# Target sequence (Q8TCT1 whole entry, looked up): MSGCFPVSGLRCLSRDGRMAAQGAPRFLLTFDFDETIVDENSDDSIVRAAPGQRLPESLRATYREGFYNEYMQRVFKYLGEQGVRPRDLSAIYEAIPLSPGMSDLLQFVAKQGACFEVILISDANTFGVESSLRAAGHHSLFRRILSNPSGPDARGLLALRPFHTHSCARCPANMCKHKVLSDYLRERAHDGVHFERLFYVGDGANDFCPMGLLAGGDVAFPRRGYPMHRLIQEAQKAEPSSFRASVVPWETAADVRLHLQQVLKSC
# ABCB6 inh MLPCN – human ABCB6 transporter inhibition; fluorescence ratio to DMSO, % at 10 µM; Q9NP58; 0.19% of 360,000 active; K562-ABCB6 porphyrin accumulation, flow cytometry, 1 h; stronger effect = lower value; AID 602162;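 active = fluorescence ratio to DMSO below 75%, the collection mean minus 3 SD; inconclusive = too few cells collected in the well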;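 note: signal is porphyrin accumulated inside mitochondria; 100% equals median channel fluorescence of DMSO control wells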
# AI-2 QS modul – Vibrio harveyi AI-2 quorum sensing modulation; 0.4% of 300,000 active; Vibrio harveyi JMH597 AI-2 luminescence/OD600 ratio, 9 h; stronger effect = lower value; strain lacks LuxN and CqsS sensors; 0 = neutral-control median; activity change, % at 7.5 µM; AID 2094; in the data active = activity change below about -75%, passing the limit was not always enough; inconclusive = no clear call, values can overlap the other calls;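 note: luminescence divided by OD600 gain over 9 h not by final OD600 alone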
# An asterisk follows results filed as active; i = inactive; ? = inconclusive; · = no result given; + = active, no number. Unless noted, the rule behind the calls is not given here.
SMILES,PABP1 MLLE inh,eIF4H FP inh,PABP FP inh,PHOSPHO1 inh,ABCB6 inh MLPCN,AI-2 QS modul
O=C(NCc1ccco1)c1cc2ccc(O)cc2oc1=O,-7.2,?,+,-78.4,96.0,51.3
Cc1ccc(C23CC4CC(CC(CN)(C4)C2)C3)cc1,9.7,-0.9,i,60.0*,92.0,15.1
Cc1ccc(/C=C2/NC(=O)N(Cc3ccccc3)C2=O)s1,-63.7,?,?,13.7,125.0,16.5
C#CCNC(=O)c1ccc2sc([C@@H]3O[C@H](CO)[C@H](O)[C@H](O)[C@H]3O)nc2c1,6.9,·,·,·,96.0,·
Cc1cc2nc(C(C)(C)C)c(Cc3ccccc3C(F)(F)F)n2c(C)c1Br,·,·,·,·,97.0,·
COc1ccc(S(=O)(=O)N2CCN=C2SCc2cccc(F)c2)cc1,2.6,-9.8,i,61.0*,94.0,-4.2
O=C(CSc1nc2ccccc2[nH]1)N1CCN(c2ccccc2)CC1,-7.0,5.7,i,24.9,99.0,11.5
Cc1cc(C(=O)N2CCC2(C)C(=O)NCC(C)(C)C)nn1C (centres undefined),3.7,·,·,·,102.0,·
CC(C)Oc1ccc(CNC(=S)N/N=C/c2ccc([N+](=O)[O-])cc2)cc1,23.5,-6.6,i,73.6*,97.0,17.3
CC1(C(=O)O)CCCN1C(=O)c1ccco1 (centres undefined),5.3,·,·,·,93.0,·
Cc1cc(=O)cc(C)n1-c1ccc(F)cc1F,1.5,77.4,+,-48.3,101.0,6.3
O=C(O)CCC(=O)Nc1ccc2c(c1)Cc1cc(NC(=O)CCC(=O)O)ccc1-2,7.3,58.6*,i,·,95.0,1.3
CCN(CC)c1ncnc2c1ncn2[C@H]1CN(Cc2cccnc2)C[C@@H](CO)O1,2.0,·,·,·,96.0,·
CCN(Cc1ccccc1)C(c1cc2cc(C)ccc2[nH]c1=O)c1nnnn1CCOC (centres undefined),9.5,-5.7,i,73.5*,94.0,10.9
CC1=NN2C(=N)/C(=C\c3ccc(SCc4ccccc4)o3)C(=O)N=C2S1,5.4,?,+,94.1*,100.0,-2.0
Cc1ccc2nc(C3CCCCC3)c(Cc3ccsc3)n2c1,·,·,·,·,134.0,·
CCC1CCCCN1S(=O)(=O)c1ccc(NC(=O)c2nc(S(C)(=O)=O)ncc2Cl)cc1 (centres undefined),14.0,-11.7,i,2.1,62.0*,15.8
CCOC(=O)C1=C(O)/C(=C\c2cccs2)N=C1C,-6.8,-6.8,i,-2.4,101.0,27.8
CCN(CC)C(=O)COC(=O)c1cc(-c2ccco2)nc2ccccc12,18.8,82.0*,+,-17.5,105.0,41.2
Cc1cc(NCCN2CCOCC2)n2c(nc3ccccc32)c1C#N,-14.3,-3.5,i,-11.1,96.0,14.9
CCOC(=O)C1CCCN(C(=O)C2CCN(S(=O)(=O)c3cccs3)CC2)C1 (centres undefined),0.6,-7.2,i,-2.6,97.0,2.1
c1ccc(Cc2noc(CN3CCC(CN4CCOCC4)CC3)n2)cc1,-21.5,-8.9,i,61.1*,107.0,17.7
COC(=O)C1=C(C(=O)OC)SC(=C2C(=S)C(C)(C)N(C(=O)C(C)C)c3ccccc32)S1,32.3,-8.9,i,80.4*,90.0,16.0
O=C(O/N=C1\C(=O)N(c2ccccc2)c2ccccc21)C1CC1,-2.0,+,i,57.1,98.0,-4.0
O=C1CC(c2ccco2)Sc2nc3ccccc3n21 (centres undefined),-50.7,89.0*,+,105.5*,102.0,-9.0
SMILES,PABP1 MLLE inh,eIF4H FP inh,PABP FP inh,PHOSPHO1 inh,ABCB6 inh MLPCN,AI-2 QS modul
Cc1ccc(NC(=O)C2(C)CCCN(C(C)C)C2)cc1C (centres undefined),15.8,·,·,·,98.0,·
Cc1cc(OCc2cc(C(=O)NCc3csc(C(C)C)n3)no2)cc(C)c1Cl,2.1,1.9,i,67.8*,101.0,19.0
O=C(/C(=N/N=C/c1ccc(O)c(O)c1O)c1ccccc1)c1ccccc1,21.8,84.6,i,-7.5,101.0,-35.2
O=C(O)CCN1C(=O)/C(=C\c2ccncc2)SC1=S,26.6,-1.1,i,32.0,99.0,16.4
O=C(Nc1cccc(C(F)(F)F)c1)C1Cc2c(-c3ccco3)ccnc2O1 (centres undefined),-14.2,·,·,·,97.0,·
COc1cc(NC(=O)N2CCc3nc(NCc4cccc(Oc5ccccc5)c4)ncc3C2)cc(OC)c1OC,-3.4,·,·,·,104.0,·
CCCc1nnc(NC(=O)Cn2c(=O)oc3ccccc32)s1,30.8,-4.1,i,-18.6,88.0,-2.1
COc1cc(/C=C/CN2CCC(C(=O)NC(c3ccc(F)cc3)c3ccc4ccccc4n3)CC2)ccc1OC(C)=O (centres undefined),-5.9,·,·,·,98.0,·
CCOC(=O)C(=O)C1=C(N2CCOCC2)/C(=C\c2cccc([N+](=O)[O-])c2)CC1,0.8,79.9,+,-0.8,106.0,3.1
N/C(=N\OC(=O)CSc1ccccc1)c1ccc([N+](=O)[O-])cc1,40.9*,3.0,i,-9.4,98.0,15.2
COCCn1nnnc1C(c1cc2cc(C)ccc2[nH]c1=O)N1CCCCCC1 (centres undefined),21.1,-0.5,i,92.3*,102.0,19.3
COC(=O)c1[nH]c2ccc(C)cc2c1NC(=O)CN1CCN(Cc2ccccc2)CC1,-79.3,-18.3,i,85.4*,92.0,13.6
CCCOc1ccc(CNC(=S)N/N=C/c2ccc([N+](=O)[O-])cc2)cc1,25.1,-10.7,i,80.4*,62.0*,29.1
Cc1ccccc1N=Cc1c(O)n(-c2nccs2)c(=O)c2ccccc12,3.1,-5.4,i,-8.9,93.0,16.0
COc1ccc(-c2n[nH]c(=S)o2)c(OC)c1,-80.7,-6.2,i,102.7*,98.0,29.6
COCCNc1nc(Nc2ccc(C#N)cc2)c2sccc2n1,11.8,·,·,·,98.0,·
CC(C)CCNC(=O)C1(C)CCN1Cc1ccc(-c2ccccn2)cc1 (centres undefined),-5.2,·,·,·,95.0,·
O=[N+]([O-])c1ccc(N=Cc2sc3ccccc3c2O)cc1,-56.3,40.6,i,7.1,122.0,15.5
Cc1cc(=O)oc2c3c4c(cc12)OCCN4CCC3,-49.0,41.7,i,-18.9,119.0,25.2
CC1(c2nnnn2Cc2ccccc2)CCC(=O)N1Cc1cccs1 (centres undefined),·,·,·,·,102.0,·
CCN(CC)C(=O)[C@H]1CC(CC(=O)NCc2ccc(OC)c(OC)c2)C(=O)N2CCc3c([nH]c4ccccc34)[C@]12C (some centres undefined),19.7,·,·,·,95.0,·
CCCC1C(c2ccc(OC)cc2)C(C#N)(C#N)C2(C#N)CC1(N)NC2=O (centres undefined),-0.3,58.1,+,13.4,102.0,22.1
Cc1ccc(C(=O)c2coc3cc([N+](=O)[O-])c(O)c([N+](=O)[O-])c23)cc1,7.0,89.4,i,4.1,105.0,-90.2*
CSc1ccc(CN2CCC2(C)C(=O)NCc2cccc(C(F)(F)F)c2)cc1 (centres undefined),12.2,·,·,·,96.0,·
O=C(O)c1cccc(NC(=S)NC(=O)c2ccncc2)c1,44.2*,-4.9,i,0.3,96.0,35.3
CCn1c(SCC(=O)Nc2c(C)n(C)n(-c3ccccc3)c2=O)nc2c1c(=O)n(C)c(=O)n2C,0.3,4.1,i,64.2*,102.0,26.0
CC1CC(C)CN(C(=O)C2CCCN(c3ncnc4c3nc3n4CCCCC3)C2)C1 (centres undefined),-10.6,-1.9,i,24.0,93.0,-76.2*

# Screens deposited in PubChem BioAssay by several laboratories.
